# Results: PubChem BioAssay AID777 (Sanford-Burnham Center for Chemical Genomics, 2007)
# Out of some 96,000 compounds screened, about 19,000 (20%) were called active. Only a sample is shown. A number with no mark means an inactive call.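 How the source made its calls: active means blocking of liver enzyme CYP2C9 beyond about 50% at 5 µM (limit read from the data); inactive means the rest.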
# Molecular target: Cytochrome P450 2C9 (Homo sapiens) (UniProt P11712)
# Assay: blockers of cytochrome P450 2C9 activity – biochemical, luminescence, ADME assay, primary screen (AID 777)
# Settings: CYP2C9 Supersomes, luciferin-H conversion, at 5 µM, active compounds read high
# Cytochrome P450 2C9 (Homo sapiens), sequence (P11712 whole entry, looked up): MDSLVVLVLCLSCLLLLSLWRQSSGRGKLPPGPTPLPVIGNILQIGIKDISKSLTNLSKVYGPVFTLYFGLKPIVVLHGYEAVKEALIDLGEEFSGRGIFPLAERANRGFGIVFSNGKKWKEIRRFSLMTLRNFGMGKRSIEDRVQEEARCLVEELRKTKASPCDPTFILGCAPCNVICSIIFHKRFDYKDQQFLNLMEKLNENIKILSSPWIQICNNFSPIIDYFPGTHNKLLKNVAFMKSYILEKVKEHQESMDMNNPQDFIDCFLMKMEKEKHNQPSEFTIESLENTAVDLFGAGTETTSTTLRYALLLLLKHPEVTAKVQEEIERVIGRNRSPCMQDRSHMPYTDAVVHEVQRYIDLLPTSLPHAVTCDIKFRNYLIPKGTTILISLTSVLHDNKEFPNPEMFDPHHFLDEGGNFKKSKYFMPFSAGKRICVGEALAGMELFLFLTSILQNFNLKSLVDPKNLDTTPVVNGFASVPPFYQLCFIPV
row,SMILES,inhibition
1,COc1cccc(-n2cc(C(=O)O)c3ccccc3c2=O)c1,0.5%
2,Cc1nc(SCC(=O)N2CC(=O)Nc3ccccc32)c2c(C)c(C)sc2n1,55.2% (active)
3,O=C(c1ccco1)N1CCN(C(=O)C2CC(c3ccc(F)cc3)=NO2)CC1 (stereo not given),5.7%
4,Cc1ccccc1NC(=O)c1ccccc1,0.6%
5,CCOC(=O)N1CCC(O)(c2cc(C)c(C)cc2C)CC1,67.1% (active)
6,O=C(CSc1nnc(-c2cccnc2)n1Cc1ccco1)c1ccc(Cl)cc1,23.6%
7,O=C(Nc1nccs1)c1cc(S(=O)(=O)N2CCOCC2)c(Cl)cc1Cl,15.1%
8,Cc1ccc2nc(-c3ccccc3)cc(C(=O)O)c2c1,34.4%
9,O=C(Nc1ccc(Br)cc1)C1CCC(=O)N1Cc1ccccc1Cl (stereo not given),89.5% (active)
10,COCCNC(=O)Cn1cc2c(n1)CCCCC2,1.8%
11,O=C(CCCC(=O)N(CC(=O)NC1CCCC1)Cc1ccccc1Cl)Nc1ccccn1,77.3% (active)
12,CC(C)OC(=O)c1cc(NC(=O)C2C3CCC(O3)C2C(=O)O)cc(C(=O)OC(C)C)c1 (stereo not given),79.4% (active)
13,CC12CCC(C(=O)N3CCN(c4ncccn4)CC3)(c3nc4ccccc4nc31)C2(C)C (stereo not given),51.5% (active)
14,N/C(Cc1ccc([N+](=O)[O-])cc1)=N\OC(=O)COc1ccc2ccccc2c1,4.4%
15,Cc1[nH][nH]c(=O)c1C(c1ccc(-c2ccc(Cl)cc2)o1)c1c(C)[nH][nH]c1=O,22.5%
16,C=CCn1c(SCC(=O)Nc2nc3ccccc3s2)nnc1-c1ccccc1O,56.6% (active)
17,CCn1ncc(C2=NOC(C(=O)Nc3ccccc3C(=O)OC)C2)c1C (stereo not given),-34.3%
18,CCCCNC(=O)c1onc(CSc2cccc(OC)c2)c1C(=O)O,82.5% (active)
19,O=C(Oc1ccccc1)c1ccc2nccnc2c1,17%
20,O=C1CCCCC(=O)c2ccccc2N1,14.5%
21,COc1cccc(C2/C(=C(/O)c3ccncc3)C(=O)C(=O)N2CCCN(C)C)c1 (stereo not given),-17.5%
22,COc1ccc(Cc2nnc(SCC(=O)c3cccc([N+](=O)[O-])c3)n2C)cc1,38.7%
23,COc1ccc(OCC(=O)N2CCOCC2)cc1,17.3%
24,COc1ccc(CCNC(=O)CCn2c(=O)oc3ccccc32)cc1OC,8.1%
25,O=C(CSc1nnc(-c2ccco2)n1Cc1ccccc1)NC(=O)NCc1ccco1,29.5%

row,SMILES,inhibition
1,CCC1(C)Cc2c(sc3nnn(CC(=O)Nc4ccc(Cl)cc4)c(=O)c23)CO1 (stereo not given),49.3%
2,CCn1c(CSc2ncccn2)nnc1SCC(=O)N1c2ccccc2CC1C (stereo not given),-1.7%
3,C=CCN1C(=O)C(O)(CC(=O)c2ccc(Cl)cc2)c2ccccc21 (stereo not given),67.9% (active)
4,C/C(=N/NC(=O)c1cc(Cl)ccc1O)C12CC3CC(CC(C3)C1)C2,24.2%
5,Cc1cc(C(F)(F)F)nn1-c1nc(-c2ccco2)cc(C(F)(F)F)n1,3.1%
6,O=C1CSC2=NCN(c3ccccc3)CN12,26.1%
7,Cc1nc2ccccc2cc1O,-22.9%
8,COc1ccccc1N1CCN(C(=O)c2cn(-c3ccccc3)nc2-c2cccnc2)CC1,92% (active)
9,CSc1ccc(C#N)cc1NC(=O)c1ccc(Cl)cc1,6.3%
10,CCc1ccc(NC(=O)CS(=O)CC(=O)NCCCc2ccccc2)cc1 (stereo not given),38.5%
11,Cc1ccc(Cl)cc1NC(=O)COC(=O)C1CCCCC1,28.6%
12,COc1ccc(C2OC(=O)CC2C(=O)NC(C)C)cc1 (stereo not given),3.6%
13,CCn1c(Cc2ccccc2)nnc1SCC(=O)Nc1ccccc1,4%
14,COC(=O)C1=CN(C)C=C(C(=O)OC)C1c1ccc(Cl)cc1Cl,28%
15,O=C(C1CCN(S(=O)(=O)c2cnc[nH]2)CC1)N1CCN(Cc2ccc3c(c2)OCO3)CC1,9.3%
16,Cc1ccc(SCC(=O)c2sc(-c3ccccc3)nc2C)cc1,83.6% (active)
17,CCC(Oc1ccccc1)C(=O)NCc1cccnc1 (stereo not given),8.8%
18,COc1ccc(C2N=C(N)N=C(N)N2c2ccccc2)cc1OC (stereo not given),-7%
19,Cc1nn(-c2ccccn2)c2c1C(c1ccncc1)C1=C(CC(C)(C)CC1=O)N2 (stereo not given),79.7% (active)
20,O=C(O)CSCc1ccc(C(=O)O)o1,13.1%
21,O=C(c1ccco1)N1CCN(C(=O)c2ccc(COc3ccc(F)cc3)o2)CC1,33.7%
22,CC1(C)Cc2cccc(OCC(N)=O)c2O1,-6.4%
23,CCn1c(O)c2ccc(C(=O)N=NC(=O)c3cccnc3)cc2c1O,-3.1%
24,Nc1nc(SCCOc2ccccc2)n[nH]1,-8.6%
25,Nc1ccc(SCCN2C(=O)c3ccccc3C2=O)cc1,71.9% (active)

row,SMILES,inhibition
1,Fc1ccc(OCc2nn3c(Cn4nnc5ccccc54)nnc3s2)cc1,23.6%
2,CCN(CC)Cc1csc2ccc(Br)cc12,-14.3%
3,CCCS(=O)(=O)N1CCCC(C(=O)NCCN2CCCCC2C)C1 (stereo not given),-5.4%
4,Cc1ccsc1CNn1cnnc1SCc1ccccc1F,13.9%
5,CC(C)OCCCNC(=O)C1CC(=O)N(C2CCCCCCC2)C1 (stereo not given),-4.2%
6,Cc1onc(-c2ccccc2)c1C(=O)N1CCOCC1,-1.3%
7,O=C(NCCN=C1NS(=O)(=O)c2ccccc21)c1ccc(S(=O)(=O)N2CCOCC2)cc1,46.2%
8,O=C(CCCn1c(SCC(=O)c2ccc(F)cc2)nc2ccccc2c1=O)NCc1ccco1,95% (active)
9,COc1ccc(C(=O)CN(C(=O)c2ccc(Cl)cc2)N2C(=O)c3ccccc3C2=O)cc1,49.5%
10,Cn1c(SCC(=O)C(C)(C)C)nnc1-c1ccccn1,-0.6%
11,CCN(CC(=O)NCc1cccs1)c1nnnn1-c1ccccc1,-1.7%
12,CCOC(=O)N1CCN(C(=O)c2cc3c(-c4ccc(Cl)cc4)nn(C)c3s2)CC1,25.5%
13,CC1CN(c2cc(=O)n(Cc3ccc(F)cc3)c(=O)[nH]2)CC(C)O1 (stereo not given),-11%
14,O=C(O)c1cccc2c1C(=O)N(C1CCCCC1)C2,-13.9%
15,COC(=O)c1ccccc1NC(=O)C1CCN(S(=O)(=O)c2cc(OC)ccc2OC)CC1,92.2% (active)
16,CCOC(=O)c1c(-c2cccc(C)c2)csc1NC(=O)c1c(-c2ccccc2)noc1C,26.8%
17,O=S(=O)(Cc1cc(Sc2ccccc2)nc(-c2ccccc2)n1)c1ccccc1,52.5% (active)
18,Cc1cc(OC(=O)c2c(Cl)cccc2Cl)nc(C)n1,2.9%
19,COc1ccc(S(=O)(=O)NC2(C(F)(F)F)N=C3SCCN3C2=O)cc1 (stereo not given),-5.2%
20,CCn1cc(C(=O)NCc2ccc3c(c2)OCO3)c2cc(OC)c(OC)cc2c1=O,31.5%
21,CCOC(=O)c1cc(-c2ccc(Cl)s2)nc2c1c(C)nn2C,32.3%
22,CCOC(=O)C1(S(=O)(=O)c2ccc(Cl)cc2)CCN(Cc2ccccc2)CC1,21.8%
23,COc1cc(Cl)c(S(=O)(=O)N2CCN(Cc3ccc4c(c3)OCO4)CC2)cc1Cl,20.7%
24,O=C(Cn1c(-c2ccccn2)nc2ccccc21)NCCN1CCOCC1,-10.5%
25,O=C(Nc1cc2c3c(c1)C1CCCC1CN3CC1CCCC21)c1ccc([N+](=O)[O-])cc1 (stereo not given),96.3% (active)

row,SMILES,inhibition
1,CC(C)Cc1cc(C(=O)Nc2cc(Br)ccc2O)no1,18.1%
2,Cc1cccc(OCC(O)Cn2c(=N)n(CCN3CCOCC3)c3ccccc32)c1 (stereo not given),-8.4%
3,O=C(NCCN1CCOCC1)[C@H](Cc1ccccc1)N1C(=O)c2ccccc2C1=O,-32.6%
4,Cc1cccc(NC(=O)C2CCCN2S(=O)(=O)c2ccc(F)cc2)c1C (stereo not given),-147%
5,CC(=O)c1cccc(NC(=O)N2CCCC2C(=O)NCCc2ccccc2)c1 (stereo not given),-8.8%
6,COc1ccccc1NC1=NC2(CCCC2)N=C(N)N1,-4%
7,CCCCc1nccn1CCn1ccnc1CCCC,-10.5%
8,Cc1nc(CNS(=O)(=O)c2cccnc2)cs1,8.8%
9,CN1CCN(c2ccc(NC(=O)COc3ccc(Cl)cc3Cl)cc2)CC1,-16.8%
10,CCn1c2ccccc2c2cc(NC(=S)N3CCOCC3)ccc21,-46.3%
11,CCCC(CCC(=O)OC)(C(=O)OCC)c1csc(N)n1 (stereo not given),30.1%
12,Cc1nc2ccc(C(=O)O)cc2[nH]1,14.9%
13,c1ccc(C2CCC(N3CCC(N4CCCCC4)CC3)CC2)cc1 (stereo not given),11%
14,Cc1noc(C)c1C(=O)OCC(=O)/C=C1\N(C)c2ccccc2C1(C)C,55.7% (active)
15,CCCCCCn1c(CN2CCCC(C)C2)nc2c1c(=O)n(C)c(=O)n2C (stereo not given),9.5%
16,CCOC(=O)c1nnn(CC(=O)Nc2cccc(F)c2)c1C(=O)OCC,60.3% (active)
17,Cc1cc(C)cc(NS(=O)(=O)c2ccc(Oc3ncc(C(F)(F)F)cc3Cl)cc2)c1,47.2%
18,CCC(C)(C)n1nnnc1C(c1ccccc1OC)N1CCSCC1 (stereo not given),17%
19,OCCCN1c2ccccc2Nc2nnc(-c3ccccc3)cc21,46.3%
20,CSCC[C@H](NC(=O)NCCc1ccc(F)cc1)C(=O)O,14.5%
21,CN=C1SC(CC(=O)Nc2ccc(C(=O)O)cc2)C(=O)N1C (stereo not given),8.3%
22,CN1CCN(CC(=O)C23CC4CC(CC(C4)C2)C3)CC1,5.7%
23,CCOc1ccccc1Nc1nnc(SCc2ccc(C(=O)OC)o2)s1,-73.5%
24,O=c1c2c(nc3nc[nH]n13)CCC2,-10.5%
25,CC1(C)C(=O)C2(CCCCC2)C(=O)OC1c1cccs1 (stereo not given),-9.3%
